Data reported in PubChem BioAssay AID1159580 (chemical genetic matrix, 2015).
Values joined by “and” are separate entries in the source; they are usually repeats but may differ in a detail not shown here. Equal entries are not always repeated. In all, about 5,500 compounds went through this assay and about 2,000 (36%) were called active. Roughly 18% stayed inconclusive and do not appear here. Cut-off read from the data, not from the text of the source: active = normalized growth mostly below about 0.91 (no sharp cut-off); inconclusive = no clear call, values can overlap the other calls; inactive = mostly above about 0.92. The list shows a part of the results.

Assay: chemical genetic growth profiling, strain panel (AID 1159580);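 note: tested at 20 µM; growth read once vehicle control cultures reached saturation at 30 °C; 1 = growth at the plate median or of vehicle wells; lower values mean less growth of the strain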
Conditions: S. cerevisiae deletion strains, growth OD

Measured: normalized growth

O=C1N=C(O)CN1/N=C\c1ccc(-c2ccc([N+](=O)[O-])cc2)o1
inactive: locus YAL013W, strain DEP1, stronger effect = lower value 1.01 and 0.985 | locus YAL021C, strain ccr4, stronger effect = lower value 0.948 | locus YAL026C, strain drs2, stronger effect = lower value 0.981 | locus YAL030W, strain snc1, stronger effect = lower value 0.986 | locus YAL040C, strain CLN3, stronger effect = lower value 1.03 | locus YBL061C, strain skt5, stronger effect = lower value 1 | locus YBR009C, strain hhf1, stronger effect = lower value 1 | locus YBR021W, strain FUR4, stronger effect = lower value 1.03 | locus YBR023C, strain chs3, stronger effect = lower value 0.998 | locus YBR171W, strain sec66, stronger effect = lower value 0.98 | locus YBR229C, strain ROT2, stronger effect = lower value 1.01 | locus YBR231C, strain swc5, stronger effect = lower value 0.971 | locus YBR279W, strain paf1, stronger effect = lower value 0.974 | locus YCL011C, strain gbp2, stronger effect = lower value 0.989 | locus YCL016C, strain dcc1, stronger effect = lower value 0.985 | locus YCL029C, strain bik1, stronger effect = lower value 1.04 | locus YCL061C, strain MRC1 (second series), stronger effect = lower value 1.01 | locus YCL061C, strain MRC1, stronger effect = lower value 0.987 | locus YCL069W, strain vba3, stronger effect = lower value 0.974 | locus YCR088W, strain abp1, stronger effect = lower value 0.973 | locus YDL005C, strain med2, stronger effect = lower value 0.973 | locus YDL035C, strain GPR1, stronger effect = lower value 1.03 | locus YDL040C, strain nat1, stronger effect = lower value 0.978 | locus YDL074C, strain BRE1, stronger effect = lower value 1.04 | locus YDL101C, strain DUN1, stronger effect = lower value 1.01 | locus YDL134C, strain PPH21, stronger effect = lower value 1.02 | locus YDL185W, strain tfp1, stronger effect = lower value 1.04 | locus YDL192W, strain arf1, stronger effect = lower value 1.03 | locus YDR001C, strain nth1, stronger effect = lower value 0.977 | locus YDR069C, strain doa4, stronger effect = lower value 0.987 | locus YDR101C, strain arx1, stronger effect = lower value 1.02 | locus YDR137W, strain rgp1, stronger effect = lower value 0.918 | locus YDR150W, strain NUM1, stronger effect = lower value 1.03 and 1 | locus YDR159W, strain sac3, stronger effect = lower value 0.966 | locus YDR162C, strain NBP2, stronger effect = lower value 1.02 | locus YDR195W, strain ref2 0.988 | locus YDR297W, strain sur2, stronger effect = lower value 0.984 | locus YDR318W, strain mcm21, stronger effect = lower value 1.02 | locus YDR334W, strain swr1, stronger effect = lower value 0.949 | locus YDR335W, strain msn5, stronger effect = lower value 0.985 | locus YDR363W, strain ESC2, stronger effect = lower value 0.996 | locus YDR388W, stronger effect = lower value 1.03 | locus YDR392W, strain spt3, stronger effect = lower value 0.942 | locus YDR502C, strain sam2, stronger effect = lower value 1.01 | locus YEL003W, strain gim4, stronger effect = lower value 0.986 | locus YEL037C, strain rad23, stronger effect = lower value 0.974 | locus YEL061C, strain CIN8 (second series), stronger effect = lower value 0.97 | locus YEL061C, strain CIN8, stronger effect = lower value 1.02 | locus YER002W, strain NOP16, stronger effect = lower value 1 | locus YER015W, strain faa2, stronger effect = lower value 0.968 | locus YER016W, strain bim1, stronger effect = lower value 0.99 | locus YER110C, stronger effect = lower value 1.03 | locus YER111C, strain swi4, stronger effect = lower value 0.968 | locus YER155C, strain BEM2 (second series), stronger effect = lower value 0.955 | locus YER155C, strain BEM2, stronger effect = lower value 1.01 | locus YER167W, strain BCK2, stronger effect = lower value 1.03 | locus YFR010W, strain ubp6, stronger effect = lower value 0.984 | locus YGL078C, strain dbp3, stronger effect = lower value 1.04 | locus YGL086W, strain mad1, stronger effect = lower value 1.02 | locus YGL167C, strain pmr1, stronger effect = lower value 0.994 | locus YGL173C, strain kem1, stronger effect = lower value 0.99 | locus YGL227W, strain vid30, stronger effect = lower value 0.986 | locus YGL240W, strain doc1, stronger effect = lower value 0.977 | locus YGL248W, strain PDE1, stronger effect = lower value 1.02 | locus YGL253W, strain hxk2, stronger effect = lower value 0.987 | locus YGR078C, strain PAC10, stronger effect = lower value 1.02 and 1.01 | locus YGR135W, strain pre9, stronger effect = lower value 1.02 | locus YGR229C, strain SMI1, stronger effect = lower value 0.997 | locus YGR252W, strain gcn5, stronger effect = lower value 0.983 | locus YHR013C, strain ard1, stronger effect = lower value 0.992 | locus YHR027C, strain rpn1, stronger effect = lower value 0.992 | locus YHR030C, strain SLT2, stronger effect = lower value 1.02 and 1.01 | locus YHR079C, strain IRE1 (second series), stronger effect = lower value 1.02 | locus YHR079C, strain IRE1, stronger effect = lower value 1.02 | locus YHR094C, strain hxt1, stronger effect = lower value 1.03 | locus YHR129C, strain ARP1, stronger effect = lower value 1.02 | locus YHR142W, strain chs7, stronger effect = lower value 0.986 | locus YHR200W, strain rpn10, stronger effect = lower value 1.02 | locus YIL066C, strain RNR3, stronger effect = lower value 1.02 | locus YIL073C, strain SPO22, stronger effect = lower value 1.06 | locus YIL125W, strain kgd1, stronger effect = lower value 1.03 | locus YIR030C, strain dcg1, stronger effect = lower value 1.03 | locus YJL092W, strain hpr5, stronger effect = lower value 0.979 | locus YJL095W, strain BCK1 (second series), stronger effect = lower value 0.993 | locus YJL095W, strain BCK1, stronger effect = lower value 1.03 and 1.01 | locus YJL115W, strain asf1, stronger effect = lower value 0.976 | locus YJL129C, strain trk1, stronger effect = lower value 0.912 | locus YJL134W, strain LCB3, stronger effect = lower value 1.01 | locus YJL154C, strain vps35, stronger effect = lower value 0.968 | locus YJL164C, strain tpk1, stronger effect = lower value 1.01 | locus YJL166W, strain qcr8, stronger effect = lower value 0.978 | locus YJL168C, strain set2, stronger effect = lower value 1.02 | locus YJL187C, strain SWE1 (second series), stronger effect = lower value 1.02 | locus YJL187C, strain SWE1, stronger effect = lower value 0.986 | locus YJR043C, strain POL32, stronger effect = lower value 1.04 | locus YJR066W, strain TOR1, stronger effect = lower value 0.944
